High-throughput results: PubChem BioAssay, National Center for Advancing Translational Sciences (NCATS)
DT40 TDP1 no CPT: qHTS for Inhibitors of human tyrosyl-DNA phosphodiesterase 1 (TDP1): qHTS in cells in absence of CPT | Potency, µM (doses to about 46.2 µM), most hits filed as inhibitors | 420,000 tested, 15% active | DT40 Tdp1-/- hTDP1 cells, no CPT, ATP luminescence, 48 h; note: nearly all actives have a fitted effect of over 55% in size
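DT40 Tdp1-/-;hTDP1 cells, no CPT (DMSO vehicle only), 400 cells/well; compounds pin-transferred; ≥48 hr, 37 °C; CellTiter-Glo 30 min RT dark, luminescence read.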
IL1B secr inh: qHTS for Inhibitors of Inflammasome Signaling: IL-1-beta AlphaLISA Primary Screen | THP-1 LPS/ATP IL-1B secretion, AlphaLISA, 16 h; active compounds read low | activity change, % at 57.5 µM | 360,000 tested, 4.7% active; in the data active = activity change below about -50%; inconclusive = mostly about -30% to -49%
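Secreted IL-1B measured by AlphaLISA bead assay after 16 h compound exposure of THP-1 cells; compounds (final up to 57.5 uM) added 1 h before LPS (250 ng/mL) and ATP (1.25 mM) stimulation; lower signal means less secretion.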
LDHA inh: qHTS assay for inhibitors of human lactate dehydrogenase; L-lactate dehydrogenase A chain (Homo sapiens), P00338; AID 1347041, 2019; 480,000 tested, 0.15% active; activity change, % (values are at about 110 or 230 µM); purified LDHA, NADH/diaphorase-resazurin fluorescence; active compounds read low; in the data active = activity change below about -30%; inconclusive = mostly about -25% to -30%
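Resorufin fluorescence (ex540/em590), read at 0 and 20 min after diaphorase/resazurin addition, reports the NADH left after a 5 min room-temperature reaction of 2 nM human LDH5 with 0.06 mM NADH and 0.2 mM pyruvate.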
RORg inh: qHTS for inhibitors of ROR gamma transcriptional activity. Nuclear receptor ROR-gamma (Mus musculus), P51450. Drosophila S2 Gal4-RORgamma UAS-luciferase reporter, 20 h. Potency, µM (series often up to 53.6 µM), most hits filed as inhibitors. 310,000 tested, 5.4% active; note: nearly all actives have a fitted effect of over 60% in size
Target sequence (P51450 whole entry, looked up, the tested form may be a part): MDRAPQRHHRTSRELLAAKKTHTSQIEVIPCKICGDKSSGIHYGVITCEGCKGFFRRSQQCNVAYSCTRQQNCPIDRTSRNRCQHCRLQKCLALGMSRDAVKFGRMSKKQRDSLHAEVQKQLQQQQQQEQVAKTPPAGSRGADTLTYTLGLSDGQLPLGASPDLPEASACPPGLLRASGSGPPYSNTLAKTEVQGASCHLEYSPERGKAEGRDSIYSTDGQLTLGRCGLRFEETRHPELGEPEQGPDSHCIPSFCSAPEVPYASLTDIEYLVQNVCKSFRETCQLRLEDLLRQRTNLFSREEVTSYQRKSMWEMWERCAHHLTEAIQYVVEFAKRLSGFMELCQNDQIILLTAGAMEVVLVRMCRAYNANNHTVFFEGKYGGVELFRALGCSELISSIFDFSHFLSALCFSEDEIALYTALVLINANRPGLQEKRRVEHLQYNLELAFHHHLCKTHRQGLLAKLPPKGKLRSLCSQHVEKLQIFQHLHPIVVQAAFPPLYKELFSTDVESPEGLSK
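Compounds are pin-transferred onto Drosophila Schneider cells expressing a copper-inducible Gal4–ROR gamma transactivation domain fusion. After 1 hr, copper sulfate is added to 700 uM final; luciferase is read 20 hr later.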
DT40 TDP1 CPT: qHTS for Inhibitors of human tyrosyl-DNA phosphodiesterase 1 (TDP1): qHTS in cells in presence of CPT; chicken DT40 Tdp1-/-;hTDP1 cells + 20 nM CPT, ATP luminescence, 48 h; Potency, µM (highest dose often 46.2 µM), usual class: inhibitors; 420,000 tested, 12% active; AID 686979, 2013; note: nearly all actives have a fitted effect of over 55% in size
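Chicken DT40 Tdp1-/- cells complemented with human TDP1, 400 cells/well, exposed to compounds plus 20 nM camptothecin for at least 48 h at 37 C; viability read as ATP content by CellTiter-Glo luminescence.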
VP16 counter: VP16 counterscreen qHTS for inhibitors of ROR gamma transcriptional activity. Drosophila S2 Gal4-VP16 UAS-luciferase, luminescence, 20 h. Potency, µM (top dose mostly 53.6 µM), actives largely listed as inhibitors. 310,000 tested, 3.5% active. AID 2546, 2010;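 note: Gal4-VP16 expression switched on by copper sulfate through the metallothionein promoter; nearly all actives have a fitted effect of over 50% in size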
Of the large screens only hits and unclear results are named; the others gave an inactive call. The list is not random: actives were taken first. Their share in the collection is about 18%. Unless noted, calls come from the whole dose curve; as a rule, active = well fitted curve in the direction sought with a large enough effect; inconclusive = small, poorly fitted or top-dose-only effect, or another doubt; inactive = no such curve, though single readings can be large; an effect the other way counts as inactive or inconclusive.

Cc1ccc2c(=O)c(CN3CCC(C)CC3)c(C)[nH]c2c1C	none (no result: DT40 TDP1 no CPT, IL1B secr inh, RORg inh, DT40 TDP1 CPT, VP16 counter)
Cn1c2ccccc2c(=O)c2cc(C#Cc3ccsc3)ccc21	DT40 TDP1 no CPT inconclusive
CCOC(=O)N1CCN(CC(=O)Nc2ccc(Oc3ccccc3)cc2)CC1	DT40 TDP1 no CPT inconclusive, IL1B secr inh -63.8, DT40 TDP1 CPT inconclusive
CCOC(=O)c1sc(/S(C)=N\S(=O)(=O)c2cccc(Cl)c2)c2c1CCC=C2 (stereo unspecified)	DT40 TDP1 no CPT 16.4µM, DT40 TDP1 CPT inconclusive
O=c1[nH]c(Nc2ccccc2Cl)nc2nccc(-c3ccco3)c12	none (no result: DT40 TDP1 no CPT, IL1B secr inh, RORg inh, DT40 TDP1 CPT, VP16 counter)
CCOCCCNC(=O)CN1C(=O)/C(=C\c2ccc(C)cc2)Sc2ccccc21	DT40 TDP1 no CPT inconclusive, DT40 TDP1 CPT 21µM
Cn1c(=O)oc2cc(S(=O)(=O)N3CCCC(C(=O)Nc4nccs4)C3)ccc21 (stereo unspecified)	DT40 TDP1 no CPT 20.6µM, DT40 TDP1 CPT inconclusive
C=CCn1c(Sc2ncccn2)nc2c1c(=O)[nH]c(=O)n2C	none (no result: DT40 TDP1 no CPT, IL1B secr inh, RORg inh, DT40 TDP1 CPT, VP16 counter)
O=S(=O)(Nc1cccc2cccnc12)c1ccc2ccccc2c1	RORg inh 5.6µM, VP16 counter 0.63µM (no result: DT40 TDP1 no CPT, IL1B secr inh, DT40 TDP1 CPT)
O=C(CCc1nnc(CCCCc2ccccc2)o1)N1CCCC(O)C1 (stereo unspecified)	none
O=C(Cc1ccc(Cl)cc1Cl)Nc1ccncc1	DT40 TDP1 no CPT inconclusive, RORg inh inconclusive, DT40 TDP1 CPT 11.6µM, VP16 counter 5.62µM
Cc1cc(C)c(NC(=O)/C(=C/c2ccco2)c2ccccc2)c(C)c1	DT40 TDP1 no CPT inconclusive, DT40 TDP1 CPT inconclusive
CCC(=O)N1N=C(c2c(-c3ccccc3)c3cc(Cl)ccc3[nH]c2=O)CC1c1ccco1 (stereo unspecified)	DT40 TDP1 no CPT 23.1µM, IL1B secr inh inconclusive, RORg inh inconclusive, DT40 TDP1 CPT 18.4µM, VP16 counter inconclusive
COc1ccc([C@H]2C[C@H](n3cc(COC(=O)c4ccccc4)nn3)[C@@H](O)CN2Cc2cccs2)cc1	DT40 TDP1 no CPT 18µM, DT40 TDP1 CPT inconclusive (no result: RORg inh, VP16 counter)
CS(=O)(=O)N1CCCC(c2nc(-c3ccc(S(=O)(=O)NCc4ccccc4)cc3)no2)C1 (stereo unspecified)	DT40 TDP1 no CPT 10µM, DT40 TDP1 CPT 13µM, VP16 counter inconclusive
O=S(=O)(Nc1cccc2cccnc12)c1cccs1	none (no result: DT40 TDP1 no CPT, IL1B secr inh, RORg inh, DT40 TDP1 CPT, VP16 counter)
CS(=O)(=O)c1ccc2nc(NC(=O)CSCc3ccc(Cl)cc3)sc2c1	none (no result: DT40 TDP1 no CPT, IL1B secr inh, RORg inh, DT40 TDP1 CPT, VP16 counter)
Fc1cccc(-c2nnn3c2nc(NC2CCCCC2)c2ccccc23)c1	DT40 TDP1 no CPT 25.9µM, DT40 TDP1 CPT inconclusive (no result: IL1B secr inh, RORg inh, VP16 counter)
CC1=NN(C(=O)c2csc(C)c2C)C(O)(C(F)(F)F)C1 (stereo unspecified)	DT40 TDP1 no CPT 0.92µM, RORg inh 5.62µM, DT40 TDP1 CPT 0.651µM, VP16 counter 4.47µM
N#C/C(=C\c1coc2ccccc2c1=O)C(N)=S	DT40 TDP1 no CPT 15µM, RORg inh 13µM, DT40 TDP1 CPT inconclusive, VP16 counter inconclusive
CCC(=O)Nc1cccc2c1C(=O)N(C)C2=O	none
O=C(NC(=S)Nc1cccnc1)c1ccccc1	none
COCCn1c(C)cc(C(=O)CSc2cc(C)c3ccccc3n2)c1C	DT40 TDP1 no CPT inconclusive, IL1B secr inh -69, RORg inh inconclusive, DT40 TDP1 CPT inconclusive
O=C(c1ccc(S(=O)(=O)NCc2ccco2)cc1)N1CCN(Cc2ccccc2)CC1	DT40 TDP1 no CPT inconclusive
Cc1cc(C)cc(OCC(O)Cn2c(C)cc(=O)n3ncnc23)c1 (stereo unspecified)	none (no result: DT40 TDP1 no CPT, IL1B secr inh, RORg inh, DT40 TDP1 CPT, VP16 counter)
